PMC4336329 (PLoS ONE, 2015)
In all, about 310,000 compounds went through this assay and about 14,000 (4.5%) showed an effect of 50% or more. Effects have a minus sign here. Only a selection was taken, and strong results are over-represented in it overall.

Each compound was assayed against human ether-à-go-go-related gene (hERG) potassium channel (human, UniProt Q12809) (assay: primary screen, population patch clamp on CHO cells stably expressing hERG; higher = less effect of the substance).
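Note: peak tail current of the secondary pulse compared with the same well before compound.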

human ether-à-go-go-related gene (hERG) potassium channel, sequence (Q12809 whole entry, looked up): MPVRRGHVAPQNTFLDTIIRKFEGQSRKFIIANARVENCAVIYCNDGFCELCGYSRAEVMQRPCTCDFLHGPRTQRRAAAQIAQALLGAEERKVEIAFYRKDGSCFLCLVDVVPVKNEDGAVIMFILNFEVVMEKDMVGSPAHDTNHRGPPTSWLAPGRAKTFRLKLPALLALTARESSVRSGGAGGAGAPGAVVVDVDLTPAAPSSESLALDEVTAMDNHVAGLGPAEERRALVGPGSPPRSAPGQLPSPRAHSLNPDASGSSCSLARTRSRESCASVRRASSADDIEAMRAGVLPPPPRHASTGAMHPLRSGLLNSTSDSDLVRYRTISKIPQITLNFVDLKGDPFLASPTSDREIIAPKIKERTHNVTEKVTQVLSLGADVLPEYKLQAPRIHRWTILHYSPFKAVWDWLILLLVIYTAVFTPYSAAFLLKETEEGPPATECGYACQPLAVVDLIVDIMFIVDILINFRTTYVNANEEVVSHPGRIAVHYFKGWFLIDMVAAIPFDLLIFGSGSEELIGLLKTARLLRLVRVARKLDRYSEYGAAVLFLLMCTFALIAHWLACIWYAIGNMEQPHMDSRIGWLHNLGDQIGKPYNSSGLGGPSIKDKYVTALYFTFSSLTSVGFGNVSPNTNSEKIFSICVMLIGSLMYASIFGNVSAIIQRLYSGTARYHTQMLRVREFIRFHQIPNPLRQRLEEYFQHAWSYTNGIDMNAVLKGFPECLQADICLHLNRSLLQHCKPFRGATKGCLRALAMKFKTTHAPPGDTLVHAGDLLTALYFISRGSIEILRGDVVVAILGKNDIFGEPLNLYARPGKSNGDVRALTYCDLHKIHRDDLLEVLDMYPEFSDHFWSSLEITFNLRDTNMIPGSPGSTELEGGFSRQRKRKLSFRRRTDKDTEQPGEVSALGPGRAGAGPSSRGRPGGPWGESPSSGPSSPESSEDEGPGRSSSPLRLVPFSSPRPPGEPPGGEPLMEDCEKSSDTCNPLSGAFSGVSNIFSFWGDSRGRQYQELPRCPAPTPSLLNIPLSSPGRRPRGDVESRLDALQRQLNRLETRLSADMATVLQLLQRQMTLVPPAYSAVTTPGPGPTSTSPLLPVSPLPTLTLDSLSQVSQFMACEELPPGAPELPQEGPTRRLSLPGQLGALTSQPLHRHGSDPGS

**Q.** Which “hERG current change (%, negative = inhibition) at 10uM” value does the source give for O=C(CCCCn1c(=O)c2ccccc2n(CC(=O)NC2CCCC2)c1=O)NCc1ccco1 here?
**A.** The value was -15.6%.

**Q.** With O=C(Cn1c(C(=O)NCCCN2CCOCC2)cc2sccc21)c1ccccc1 as the compound, how does the “hERG current change (%, negative = inhibition) at 10uM” value read?
**A.** The value was -16.5%.

**Q.** Which “hERG current change (%, negative = inhibition) at 10uM” value does the source give for COc1ccccc1Oc1ccccc1C(=O)O here?
**A.** Its value is 0.941%.

**Q.** With O=C(CN1C(=O)C2C3C=CC(C3)C2C1=O)N1CC=C(c2ccccc2)CC1 (stereo not drawn) as the compound, how does the “hERG current change (%, negative = inhibition) at 10uM” value read?
**A.** The value was -10.1%.

**Q.** How did the “hERG current change (%, negative = inhibition) at 10uM” value turn out when Cc1ccccc1OCC(O)Cn1nnc2ccccc21 (stereo not drawn) was run?
**A.** The value was 5.21%.

**Q.** For CCCSc1nc(-n2ncc(C#N)c2N)c2c3c(sc2n1)CCC(C)C3 (stereo not drawn), which “hERG current change (%, negative = inhibition) at 10uM” value is on record?
**A.** Its value is 5.45%.

**Q.** How did the “hERG current change (%, negative = inhibition) at 10uM” value turn out when CN(CC(=O)Nc1c(Cl)cccc1Cl)C(=O)c1ccncc1 was run?
**A.** Its value is 19.4%.

**Q.** How did the “hERG current change (%, negative = inhibition) at 10uM” value turn out when N#CC(C#N)=C1C=CC=CN1/C(=C\c1ccco1)C(=O)c1ccc(Cl)cc1 was run?
**A.** The value was -36%.

**Q.** CCOC(=O)c1nc2cc3n(c(CC(C)C)c-2c1C)CC(C)=C3C.Cl was tested. Which “hERG current change (%, negative = inhibition) at 10uM” value did it give?
**A.** The value was -74%.

**Q.** With Cc1ccc(NC(=S)NC2CCCC2)cc1 as the compound, how does the “hERG current change (%, negative = inhibition) at 10uM” value read?
**A.** The value was 4.64%.

**Q.** COc1ccc(OCC(=O)Nc2c(C(=O)N(CCN(C)C)Cc3ccco3)oc3ccccc23)cc1 was tested. Which “hERG current change (%, negative = inhibition) at 10uM” value did it give?
**A.** The value was -77%.

**Q.** Which “hERG current change (%, negative = inhibition) at 10uM” value does the source give for CN(C)c1ccc(/C=C(/NC(=O)c2ccccc2)C(=O)NCCN2CCOCC2)cc1 here?
**A.** Its value is 4.15%.

**Q.** With COc1ccc(Cn2cnc3c(N)c(C)c(C)cc32)cc1 as the compound, how does the “hERG current change (%, negative = inhibition) at 10uM” value read?
**A.** Its value is 5.13%.

**Q.** For Cc1ccccc1C(=O)c1cccn1CC(=O)NCC(C)c1ccccc1 (stereo not drawn), which “hERG current change (%, negative = inhibition) at 10uM” value is on record?
**A.** Its value is -20.3%.

**Q.** For COC(=O)c1c(NC(=O)c2nc3nc(C)cc(C(F)F)n3n2)sc2c1CCC2, which “hERG current change (%, negative = inhibition) at 10uM” value is on record?
**A.** Its value is 5.97%.

**Q.** With Cc1ccc(C(=O)N/C(=C\c2cn(S(=O)(=O)N(C)C)c3ccccc23)C(=O)NCCCN2CCOCC2)cc1 as the compound, how does the “hERG current change (%, negative = inhibition) at 10uM” value read?
**A.** The value was -18.7%.

**Q.** O=C(NN1C(=O)C2C3C=CC([C@H]4CC34)[C@@H]2C1=O)c1ccc(Br)cc1 (stereo partly drawn) was tested. Which “hERG current change (%, negative = inhibition) at 10uM” value did it give?
**A.** The value was 8.18%.

**Q.** Which “hERG current change (%, negative = inhibition) at 10uM” value does the source give for O=C(CSc1ncnc2c1oc1ccccc12)NCc1ccco1 here?
**A.** The value was -12.4%.

**Q.** Brc1ccc(CSc2nnc3ccccn23)cc1 was tested. Which “hERG current change (%, negative = inhibition) at 10uM” value did it give?
**A.** Its value is -18.7%.

**Q.** Which “hERG current change (%, negative = inhibition) at 10uM” value does the source give for Cc1cc(C)n2nc(SC(C)C(=O)N3CCC4(CC3)OCCO4)nc2n1 (stereo not drawn) here?
**A.** The value was -0.197%.

**Q.** Which “hERG current change (%, negative = inhibition) at 10uM” value does the source give for Br.CCCN1CCc2cc(O)cc3c2[C@H]1Cc1ccc(O)c(O)c1-3.O here?
**A.** The value was -57.8%.

**Q.** How did the “hERG current change (%, negative = inhibition) at 10uM” value turn out when O=C(NCC1CCCCC1)C1(CC2CC(c3cccc(Br)c3)=NO2)CCNCC1 (stereo not drawn) was run?
**A.** Its value is -24.1%.

**Q.** With CCOC(=O)c1sc2ncn(C(CC)C(=O)OCC)c(=O)c2c1C (stereo not drawn) as the compound, how does the “hERG current change (%, negative = inhibition) at 10uM” value read?
**A.** The value was 1.12%.

**Q.** How did the “hERG current change (%, negative = inhibition) at 10uM” value turn out when Cc1c(Nc2nc3ccccc3nc2NS(=O)(=O)c2cccc(Cl)c2)c(=O)n(-c2ccccc2)n1C was run?
**A.** The value was -2.18%.

**Q.** How did the “hERG current change (%, negative = inhibition) at 10uM” value turn out when O=C(Cc1ccc(Cl)cc1)NCCS(=O)(=O)N1CCN(c2ccccc2F)CC1 was run?
**A.** The value was -10.6%.

**Q.** How did the “hERG current change (%, negative = inhibition) at 10uM” value turn out when CCCn1c(N)c(N(CCOC)C(=O)c2ccc(N(C)S(=O)(=O)c3ccc(C)cc3)cc2)c(=O)[nH]c1=O was run?
**A.** The value was 7.32%.

**Q.** How did the “hERG current change (%, negative = inhibition) at 10uM” value turn out when CCN1C(=NCCc2ccccn2)N[C@@H](c2cccc(F)c2)C(C(=O)OC)=C1C was run?
**A.** The value was -56.7%.

**Q.** Which “hERG current change (%, negative = inhibition) at 10uM” value does the source give for O=C(c1cccc([N+](=O)[O-])c1)N1CCN(c2cccc(Cl)c2)CC1 here?
**A.** Its value is -57.4%.

**Q.** How did the “hERG current change (%, negative = inhibition) at 10uM” value turn out when Cc1ccc(CNC(=O)c2cc3c(s2)CN(Cc2ccccc2)C3)cc1.Cl was run?
**A.** Its value is 3.85%.

**Q.** How did the “hERG current change (%, negative = inhibition) at 10uM” value turn out when O=C(c1ccc(C(F)(F)F)cc1)C1CCCN(C(=O)CCc2ccncc2)C1 (stereo not drawn) was run?
**A.** Its value is -59.4%.

**Q.** Which “hERG current change (%, negative = inhibition) at 10uM” value does the source give for Cc1ccc(C(=O)N(C)CC(=O)Nc2cccc(F)c2)cc1S(=O)(=O)N1CCCCC1 here?
**A.** Its value is -10.5%.

**Q.** With Cc1ccc(-c2csc3nnc(SCC(=O)Nc4nsc(-c5ccccc5)n4)n23)cc1 as the compound, how does the “hERG current change (%, negative = inhibition) at 10uM” value read?
**A.** The value was -62.9%.

**Q.** For CCCN(CCC)S(=O)(=O)c1ccc(N2CCCC2=O)c([N+](=O)[O-])c1, which “hERG current change (%, negative = inhibition) at 10uM” value is on record?
**A.** The value was -19.3%.

**Q.** How did the “hERG current change (%, negative = inhibition) at 10uM” value turn out when O=C(CSc1ccc2nnc(-c3ccccn3)n2n1)NCC1CCCO1 (stereo not drawn) was run?
**A.** Its value is -8.53%.

**Q.** For O=C(Nc1ccc(F)cc1F)c1cccn(Cc2ccccc2)c1=O, which “hERG current change (%, negative = inhibition) at 10uM” value is on record?
**A.** Its value is 13.1%.

**Q.** How did the “hERG current change (%, negative = inhibition) at 10uM” value turn out when O=C(NC(Cc1ccccc1)C(=O)O)/C(=C/c1cccc([N+](=O)[O-])c1)NC(=O)c1ccco1 (stereo not drawn) was run?
**A.** Its value is -11.4%.

**Q.** For Cc1ccc(-c2c[n+](CC(=O)c3cccs3)c3n2CCC3)cc1.[Br-], which “hERG current change (%, negative = inhibition) at 10uM” value is on record?
**A.** Its value is 5.08%.

**Q.** CN(C)CCCN(C(=O)c1ccc(C(=O)c2ccccc2)cc1)c1nc2c(F)cccc2s1 was tested. Which “hERG current change (%, negative = inhibition) at 10uM” value did it give?
**A.** The value was -67.3%.

**Q.** For Cc1cccc(C)c1OCC(O)Cn1c2ccccc2c2ccccc21 (stereo not drawn), which “hERG current change (%, negative = inhibition) at 10uM” value is on record?
**A.** The value was 6.83%.

**Q.** O=C([O-])C(CCCCNS(=O)(=O)c1ccc(F)cc1)NS(=O)(=O)c1ccc(F)cc1.[K+] (stereo not drawn) was tested. Which “hERG current change (%, negative = inhibition) at 10uM” value did it give?
**A.** The value was 20.3%.

**Q.** Which “hERG current change (%, negative = inhibition) at 10uM” value does the source give for CCOC(=O)N1CCN(C(=O)c2cccc(F)c2)CC1 here?
**A.** The value was -17.9%.

**Q.** How did the “hERG current change (%, negative = inhibition) at 10uM” value turn out when Cl.O=C(O)c1ccc(CNCc2ccc(F)cc2)cc1 was run?
**A.** The value was 16.4%.

**Q.** For Cc1ccc(OCC(=O)NNC(=O)C2CCN(c3ncnc4sc(C)c(C)c34)CC2)cc1, which “hERG current change (%, negative = inhibition) at 10uM” value is on record?
**A.** Its value is -50.7%.

**Q.** Which “hERG current change (%, negative = inhibition) at 10uM” value does the source give for Cc1ccc2nc(SC(C(=O)Nc3ccc(F)cc3)c3ccccc3)[nH]c2c1 (stereo not drawn) here?
**A.** The value was -1.38%.

**Q.** OCCCn1c(CCNc2nc(-c3ccc(Cl)cc3)cs2)nc2cc(C(F)(F)F)ccc21 was tested. Which “hERG current change (%, negative = inhibition) at 10uM” value did it give?
**A.** Its value is -0.705%.
